Experimental findings from PubChem BioAssay (Tox21) are described below.

Molecules are shown by their SMILES. Records with an inconclusive call do not appear. Where a call stands in place of a potency, no number is given. Calls of active or inactive are those of the source. Calls follow the shape of the dose curve; as a rule, active = well fitted inhibition curve with a large enough effect in the repeat runs; inconclusive = weak or mixed curves; inactive = no such curve, though single readings can be large or run the other way.
Also: nearly all actives have a fitted effect of over 50% in size.

Androgen receptor (Homo sapiens), sequence (P10275 whole entry, looked up): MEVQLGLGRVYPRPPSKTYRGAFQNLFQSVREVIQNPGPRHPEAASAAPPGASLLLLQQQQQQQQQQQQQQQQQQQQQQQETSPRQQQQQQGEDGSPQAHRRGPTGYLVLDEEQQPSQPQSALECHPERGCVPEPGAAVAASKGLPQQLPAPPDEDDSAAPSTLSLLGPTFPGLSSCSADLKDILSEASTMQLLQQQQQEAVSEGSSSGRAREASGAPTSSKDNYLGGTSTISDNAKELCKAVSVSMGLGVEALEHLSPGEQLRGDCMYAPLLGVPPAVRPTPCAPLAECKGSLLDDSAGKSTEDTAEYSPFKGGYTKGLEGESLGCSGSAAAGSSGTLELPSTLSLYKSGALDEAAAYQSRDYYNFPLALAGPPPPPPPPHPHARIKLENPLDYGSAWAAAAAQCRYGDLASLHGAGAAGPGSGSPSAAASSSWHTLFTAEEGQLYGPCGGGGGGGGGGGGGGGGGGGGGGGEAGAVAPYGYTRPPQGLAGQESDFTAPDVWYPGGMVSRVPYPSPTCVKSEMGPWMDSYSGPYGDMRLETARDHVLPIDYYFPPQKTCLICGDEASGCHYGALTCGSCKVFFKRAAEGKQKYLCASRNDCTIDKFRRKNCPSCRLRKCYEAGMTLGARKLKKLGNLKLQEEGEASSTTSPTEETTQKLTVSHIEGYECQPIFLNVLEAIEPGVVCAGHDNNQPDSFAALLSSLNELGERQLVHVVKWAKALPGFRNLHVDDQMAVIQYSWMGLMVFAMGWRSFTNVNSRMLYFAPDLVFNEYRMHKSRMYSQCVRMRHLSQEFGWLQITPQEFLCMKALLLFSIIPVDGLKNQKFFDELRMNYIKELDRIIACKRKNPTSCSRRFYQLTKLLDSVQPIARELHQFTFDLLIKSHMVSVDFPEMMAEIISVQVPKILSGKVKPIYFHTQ

The first experiment has as its target Androgen receptor (Homo sapiens) (UniProt P10275). Put plainly: qHTS assay to identify small molecule antagonists of the androgen receptor (AR) signaling pathway using the MDA cell line in the presence of 0.5 nM R1881 (AID 1259243). To be noted: MDA-kb2 MMTV-luciferase, R1881 0.5 nM, 16 h; series mostly up to 92.4 µM. An outline of the steps:
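Luminescence from an AR/GR-responsive MMTV-luciferase construct in MDA-kb2 breast carcinoma cells, read 30 min after ONE-Glo, following 16 hr co-treatment with compounds and 0.5 nM R1881.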
Take `COC(=O)CC(C(C)=O)C(=O)OC` (configuration not stated): the Potency entry was “inactive”. Take `Nc1cccc2c(N)cccc12`: the Potency result was “inactive”.

As for `CCc1ccc(C)cc1`, the Potency result is “inactive”. For the compound `CCCCCCCCCCCCCOS(=O)(=O)O`, the Potency result was “inactive”.

In the case of `Nc1ccc(F)cc1`, the Potency entry was “inactive”.

As for `CN1C(CSCC(F)(F)F)Nc2cc(Cl)c(S(N)(=O)=O)cc2S1(=O)=O` (configuration not stated), the Potency entry is “inactive”. Regarding `C=Cc1ccc(OC(C)=O)cc1`, the Potency entry was “inactive”.

The target in another experiment is Estrogen receptor (Homo sapiens) (UniProt P03372). Put plainly: qHTS assay to identify small molecule antagonists of the estrogen receptor alpha (ER-alpha) signaling pathway using the BG1 cell line in the presence of 0.1 nM 17-beta-estradiol (AID 1259244). Also: potency is read from the fitted curve at half-maximal effect. As to conditions: VM7Luc4E2 (BG1) ERE-luciferase, antagonist mode, 0.1 nM E2, 22 h; series mostly up to 92.4 µM. An outline of the steps: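 Luciferase signal from VM7Luc4E2 ERE-reporter cells, co-dosed with test compound and 0.1 nM final 17beta-estradiol for 22 h, read with ONE-Glo.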
Estrogen receptor (Homo sapiens), sequence (P03372 whole entry, looked up): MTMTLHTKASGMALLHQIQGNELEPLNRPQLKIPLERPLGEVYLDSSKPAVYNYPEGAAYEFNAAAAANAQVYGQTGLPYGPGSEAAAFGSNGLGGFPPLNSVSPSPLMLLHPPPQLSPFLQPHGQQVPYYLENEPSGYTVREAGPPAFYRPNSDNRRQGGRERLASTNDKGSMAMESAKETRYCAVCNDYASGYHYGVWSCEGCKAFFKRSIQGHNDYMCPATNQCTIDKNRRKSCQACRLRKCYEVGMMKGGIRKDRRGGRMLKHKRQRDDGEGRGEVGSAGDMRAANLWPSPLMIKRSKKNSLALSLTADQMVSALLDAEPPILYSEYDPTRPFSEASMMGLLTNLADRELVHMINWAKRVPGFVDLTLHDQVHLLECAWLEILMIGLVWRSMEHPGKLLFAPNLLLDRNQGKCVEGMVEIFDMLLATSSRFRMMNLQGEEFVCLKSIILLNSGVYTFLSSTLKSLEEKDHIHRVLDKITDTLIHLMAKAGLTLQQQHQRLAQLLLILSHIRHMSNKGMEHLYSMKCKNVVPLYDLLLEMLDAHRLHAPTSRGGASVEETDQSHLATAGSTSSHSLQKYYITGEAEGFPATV
In the case of `COC(=O)CC(C(C)=O)C(=O)OC` (configuration not stated), the Potency entry was “inactive”. For the compound `CC(C)(O)CCc1ccccc1`, the Potency result was “inactive”. As for `Cc1cccc2sc(N)nc12`, the Potency entry is “inactive”. Consider `Nc1cccc2c(N)cccc12`, for which the Potency is 20.5 µM (active). On the same count and under the same terms, in the case of `CC(=O)Oc1cccc(O)c1` it was “inactive”; in that of `COC(OC)OC`, “inactive”. Consider `Nc1ccc(F)cc1`, for which the Potency result was “inactive”. Regarding `CC(=O)OCCC(C)CC(C)(C)C` (configuration not stated), the Potency entry was “inactive”.

Regarding `Cc1ccc(N(CC2=NCCN2)c2cccc(O)c2)cc1`, the Potency result was “inactive”. Regarding `CC(C)N(C)C`, the Potency result is “inactive”.

On to `C[C@@H]1[C@H](O)[C@@H](C)/C=C/C=C\C=C\C=C\C=C\C=C\C=C\[C@H](O[C@@H]2O[C@H](C)[C@@H](O)[C@H](N)[C@@H]2O)C[C@@H]2O[C@](O)(C[C@@H](O)C[C@@H](O)[C@H](O)CC[C@@H](O)C[C@@H](O)CC(=O)O[C@H]1C)C[C@H](O)[C@H]2C(=O)O` (stereo in doubt), for which the Potency result was “inactive”. On the same count and under the same terms, next, `O=C(NC(Cc1cc(=O)[nH]c2ccccc12)C(=O)O)c1ccc(Cl)cc1` (configuration not stated): “inactive”; `CN1C(CSCC(F)(F)F)Nc2cc(Cl)c(S(N)(=O)=O)cc2S1(=O)=O` (configuration not stated): “inactive”. With `O=C(Nc1ccc(C(=O)O)c(O)c1)c1ccccc1`, the Potency result was “inactive”. On to `Cc1ccc(N(CCO)CCO)cc1`, for which the Potency entry was “inactive”.
